Bioassay records as filed in PubChem BioAssay.
A selection: hits, their analogues and other compounds. The true share with any hit is near 2.1%.
m-calpain inh: blocks pig calpain II enzyme activity. purified calpain II, fluorogenic peptide substrate, 30 min. inhibition, % at 16 µM. 220,000 compounds, 0.37% hits;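 active = inhibition above about 50%, limit read from the data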
ROMK primary: human ROMK K+ channel modulation, primary screen; P48048; Tet-inducible ROMK, thallium flux fluorescence; actives lie on both sides; B-score at 10 µM; 130,000 compounds, 2% hits;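 active = signal ratio slope over the read window, or its plate-corrected B-score, at least 3 SD from the plate mean, either direction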;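 note: B-score of the F/F0 ratio slope over 7 to 12 s after thallium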
Target sequence (P48048 whole entry, looked up): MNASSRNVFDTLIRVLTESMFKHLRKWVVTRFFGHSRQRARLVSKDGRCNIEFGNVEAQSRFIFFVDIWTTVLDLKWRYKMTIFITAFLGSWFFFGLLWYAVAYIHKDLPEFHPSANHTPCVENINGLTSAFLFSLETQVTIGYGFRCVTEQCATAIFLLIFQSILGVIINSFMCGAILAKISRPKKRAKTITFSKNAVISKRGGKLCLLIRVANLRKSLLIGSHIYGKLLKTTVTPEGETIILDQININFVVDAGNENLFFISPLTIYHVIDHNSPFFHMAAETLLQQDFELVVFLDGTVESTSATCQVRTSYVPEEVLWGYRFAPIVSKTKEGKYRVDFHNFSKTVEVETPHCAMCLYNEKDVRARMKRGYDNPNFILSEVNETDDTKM
Arbovirus inh: arbovirus infection inhibition. arbovirus infection cell-based antiviral screen. inhibition, % at 10 µM. 200,000 compounds, 0.37% hits; in the data active = inhibition above about 30%
HMGR II inh: blocks class II HMG-CoA reductase of Enterococcus faecalis | purified E. faecalis HMGR, NADPH absorbance 340 nm kinetic | inhibition, % at 10 µM | 190,000 compounds, 0.41% hits | AID 1066;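 active = inhibition above a set limit, the median over all tested compounds plus 3 SD, cut at about 9.5% in these data; inconclusive = no clear call, values can overlap the other calls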;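 note: enzyme runs in reverse so mevalonate oxidation gives rising NADPH absorbance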
HSV replic up: increases HSV replication in cells; HSV replication augmentation in cells, fold increase; maximum fold increase; 220,000 compounds, 0.005% hits; in the data active = maximum fold increase above about 1.5; inconclusive = no clear call, values can overlap the other calls; tested in PC3 cells
Large screens that a line does not name were inactive.

O=C1c2sc3nc4c(c(=O)n3c2C(=O)N1c1ccccc1)CCC4	none
C(=C\c1ccccc1)/C=N/N1CCN(Cc2ccccc2)CC1	m-calpain inh 50
Cc1ccc(-c2csc3nc[nH]c(=S)c23)cc1	ROMK primary 10.5
Cc1cc(C)c(S(=O)(=O)NC2CCN(Cc3ccccc3)CC2)c(C)c1	none (no result: ROMK primary, Arbovirus inh, HMGR II inh)
O=C(NCCc1ccccc1)[C@@H]1CC=C[C@@H]2CCN(C3CCCCC3)C(=O)[C@@H]21	none (no result: m-calpain inh, ROMK primary, Arbovirus inh, HMGR II inh)
COc1ccc(-c2noc(-c3ccccc3-c3ccccc3)n2)cc1OC	Arbovirus inh 31 (no result: ROMK primary, HSV replic up)
CC1(C)[C@@H](O)CC[C@]2(C)C3C(O)C=C4[C@H]5C[C@@](C)(CO)CC[C@]5(C)CC[C@]4(C)[C@]3(C)CC[C@@H]12 (some centres not stated)	none (no result: ROMK primary, Arbovirus inh, HMGR II inh)
O=C1c2oc3ccccc3c(=O)c2C(c2ccc(O)cc2)N1c1nccs1 (configuration not stated)	none
CN(C)C(CNC(=O)CCOc1ccccc1)c1ccco1 (configuration not stated)	HMGR II inh 21
Cc1csc(NC(=O)c2c(O)c3c(n(CC(C)C)c2=O)CCCC3)n1	Arbovirus inh 55 (no result: ROMK primary)
CCCC1Cc2c(sc(NC(=S)NC(=O)c3ccccc3)c2C#N)CO1 (configuration not stated)	m-calpain inh 53.4 (no result: ROMK primary)
Cc1cc(C)c(S(=O)(=O)/N=C2/C=C(Sc3ncn[nH]3)C(=O)c3ccccc32)cc1C	ROMK primary -4.9
O=C(Nc1ccc(NC(=O)c2cccs2)cc1Cl)c1ccco1	none
COc1ccc2nc(NC(=O)C3=NN(c4ccccc4)C(=O)CC3)sc2c1	Arbovirus inh 47.6 (no result: ROMK primary)
COc1cc(S(=O)(=O)Nc2ccc3cn[nH]c3c2)ccc1Cl	HMGR II inh 12.0
COc1ccc(-c2noc(CSc3nc(N)cc(=O)[nH]3)n2)cc1	none (no result: ROMK primary, Arbovirus inh, HMGR II inh)
CC1(C)Cc2ccccc2C(/C(=N\Nc2cccc(Cl)c2)C(N)=O)=N1	none
c1csc(-c2nnc(N3CCCCCC3)c3ccccc23)c1	none (no result: ROMK primary)
CC(=O)Nc1cc(OC(C)=O)c2nonc2c1OC(C)=O	ROMK primary -4.24 (no result: m-calpain inh, Arbovirus inh, HMGR II inh)
Cc1ccc2nc(-c3ccc(Br)o3)oc(=O)c2c1	Arbovirus inh 37.3
CC(=O)N/C(=C/c1ccc2c(c1)OCO2)C(=O)NCc1ccccc1	none
Cc1ccc(S(=O)(=O)N(C)CCCC(=O)NC(C)(C)C)cc1	HMGR II inh 11.9
Cc1ccc(C2(CCNC(C)c3cccs3)CCOC(C(C)C)C2)cc1 (configuration not stated)	none
CO/N=C/c1ccc(Sc2ccccc2N)c([N+](=O)[O-])c1	m-calpain inh 61.6 (no result: ROMK primary)
CC(C)NC(=S)Nc1c(N)[nH]c(=O)[nH]c1=O	none (no result: ROMK primary, Arbovirus inh, HMGR II inh)
CC(c1ccccc1F)n1cc(C(=O)NCCCc2nc3ccccc3[nH]2)nn1 (configuration not stated)	none
COc1ccccc1OCCNc1nc2c(c(=O)n(C)c(=O)n2C)n1C	none
COC(=O)c1nnn(-c2nonc2N)c1CSc1nnc(N)s1	none
COCC(=O)N1CCN(c2cccc(C(F)(F)F)c2)CC1	none (no result: ROMK primary)
CCCc1ccc(OC(=O)c2ccc(O)cc2Cl)cc1	m-calpain inh 62.2 (no result: HSV replic up)
Cc1cc(C)n(CC(O)COc2ccccc2C)n1 (configuration not stated)	HMGR II inh 11.5
O=C1NC(=S)S/C1=C/c1ccc(N2CCOCC2)o1	ROMK primary -3.34
CCc1ccc(C2C(C#N)=C(N)SC(N)=C2C#N)cc1	ROMK primary -4.18
CC(C)n1c(NCCc2ccccc2)nc2c1c(=O)n(C)c(=O)n2C	Arbovirus inh 30.4 (no result: ROMK primary)
CC(C)CSC1=NSC2=NC(=O)/C(=C\c3coc4ccccc4c3=O)C(=N)N12	Arbovirus inh 52 (no result: ROMK primary)
O=C(O)/C=C\C(=O)NCc1cccnc1	none
CC(=O)Nc1cc(O)cc(O)c1	none (no result: ROMK primary, Arbovirus inh, HMGR II inh)
CCn1c(CNC(=O)c2ccccc2)nc2ccccc21	none (no result: m-calpain inh, ROMK primary, Arbovirus inh, HMGR II inh)
CC12CCC(C/C1=N/O)C2(C)CBr (configuration not stated)	none (no result: Arbovirus inh, HMGR II inh)
O=C(NC(=S)N1CCN(Cc2ccc3c(c2)OCO3)CC1)c1cccc(Br)c1	ROMK primary 4.89
COC(=O)C1=C(C)Nc2c(c(=O)n(C)c(=O)n2C)C1c1cccnc1 (configuration not stated)	HMGR II inh 13.4
O=C(O)CSc1nc(-c2ccc(Cl)cc2)nc2c1oc1ccccc12	Arbovirus inh 35
COc1ccc(Br)cc1/C=N/NC(=O)CN1CCN(Cc2ccccc2)CC1	none (no result: ROMK primary, Arbovirus inh, HMGR II inh)
CC(=O)c1ccc(N=Nc2ccc(N)cc2)cc1	none (no result: ROMK primary, Arbovirus inh, HMGR II inh)
COc1cc(NC(=O)CSc2ncnc3c2cnn3Cc2ccccc2)cc(OC)c1	none
Cc1[nH]c2ccccc2c1CCN(Cc1cccnc1)C(=S)Nc1cccc(F)c1	m-calpain inh 61
CC(C)NC(=S)N/N=C/C1=CCC2CC1C2(C)C (configuration not stated)	m-calpain inh 51.2
Cn1nnnc1SCC(=O)NC1CCCc2ccccc21 (configuration not stated)	none
C/C(=N\NC(=S)Nc1c(C)cccc1C)c1cc2ccccc2o1	none
Cc1nc2c(C(=O)NCCC(C)C)c[nH]n2c(=O)c1Cl	Arbovirus inh 35.5
COc1ccc(-c2csc(Nc3ccc(C)cn3)n2)cc1OC	Arbovirus inh 52.6
O=C(CCl)NCc1cc(-c2ccc(Cl)cc2)no1	none
O=C(Cn1nnc2ccccc21)OCC(=O)c1ccc(F)cc1	none (no result: ROMK primary, Arbovirus inh, HMGR II inh)
Nn1c(Cc2cccc3ccccc23)nnc1SCc1ccc(Cl)c(Cl)c1	m-calpain inh 55
O=C(CS(=O)(=O)c1ccccc1)Nc1ccc(N2CCOCC2)cc1	none
C/C(=N\NC(=O)c1ccccc1)c1nc2ccccc2n1C	Arbovirus inh 41.4 (no result: ROMK primary)
O=C(O)c1cccc(NC(=S)NC(=O)c2ccc(-c3ccccc3)cc2)c1	m-calpain inh 70.4
COCCCNCC1C(Oc2ccc(Cl)cc2)C(=O)N1c1ccccc1C (configuration not stated)	Arbovirus inh 49.0
COCCNC(=O)C(c1ccccc1)N(C(=O)Cn1nnc2ccccc21)c1cccnc1 (configuration not stated)	none (no result: ROMK primary)
Cc1cc(C)nc(NC(=O)/C=C/c2ccccc2Cl)n1	none (no result: ROMK primary)
COc1cccc(C=NCCNC(=O)c2nonc2N)c1O	m-calpain inh 101.1
COCCNC(=O)/C(C#N)=C/c1ccc(OCc2ccc(F)cc2)cc1	none
NC(=O)CCCc1nc(-c2ccccc2Cl)no1	none (no result: ROMK primary)
CCSc1nnc(NC(=O)c2ccc(Br)s2)s1	Arbovirus inh 31.0 (no result: ROMK primary)
Brc1ccc(CSc2nnc3ccccn23)cc1	HMGR II inh 14.7
O=C1C2CCCCC2C(=O)N1c1ccc(NC2CCCCC2)c([N+](=O)[O-])c1 (configuration not stated)	m-calpain inh 60.9
O=C(Cn1cc[n+](CC(=O)c2ccccc2)c1)c1ccccc1	none (no result: ROMK primary)
